Only some compounds are listed: those with a hit (about 2.2% of all), similar ones and a draw of the others.
Granule exo inh: LAMP-1 surface exposure blockers, TALL-104 cells – cell-based, flow cytometry, MLPCN library, primary screen; inhibition, % at 10 µM; 360,000 tested, 0.66% active; TALL-104 LAMP-1 surface exposure; cells stimulated with thapsigargin and PMA;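 active = inhibition above about 55%, limit read from the data; inconclusive = no clear call, values can overlap the other calls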
HTR2A ag: mouse Htr2a agonists via beta-arrestin recruitment, primary screen, cell-based, luminescence | 5-hydroxytryptamine receptor 2A (Mus musculus), P35363 | CHO-K1 mHTR2A beta-arrestin complementation; percent of 30 µM serotonin response | activation, % at 7.6 µM | 360,000 tested, 0.66% active | AID 624169, 2012;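 active = activation above a run cutoff, the mean activation of all tested compounds plus 3 SD, cut at about 14% in these data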;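 note: 0% = plate median of compound wells and 100% = 30 µM serotonin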
VLA-4 inh: inhibition in human VLA-4 binding assay, primary screen, VLA-4 allosteric modulator project, MLPCN library, flow cytometry, VLA-4 expressing cells; 330,000 tested, 0.2% active; Integrin alpha-4 (Homo sapiens), P13612; ligand binding flow cytometry; inhibition, % (about 7 µM as worked out from the volumes in the protocol); in the data active = inhibition above about 50%
MEX-5 binding: MEX-5 zinc finger RNA-binding disruptors – biochemical, C. elegans, fluorescence polarization, MLPCN library, primary screen. Zinc finger protein mex-5 (Caenorhabditis elegans), Q9XUB2. MEX-5/FITC-TCR2 RNA binding; stronger effect = lower value. activity score (negative = inhibition of binding), % at 10 µM. 300,000 tested, 0.38% active. AID 1832, 2009;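 active = inhibition past about -25% in most replicates, and total fluorescence under double the plate's negative control median, limit read from the data; inconclusive = replicates evenly split on the limit, or fluorescence at least double controls; inactive = too little inhibition in most replicates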;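 note: 0% = DMSO and -100% = 5 µM competing unlabeled TCR2 RNA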
JMJD2C inh: inhibitors of GASC-1 histone demethylase, primary screen, biochemical, fluorescence, DELFIA europium. Lysine-specific demethylase 4C (Homo sapiens), Q9H3R0. GST-JMJD2C(1-420) H3K9me3 demethylation. inhibition, % at 2.35 µM. 330,000 tested, 0.069% active;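 active = more than half of a compound's replicate wells show inhibition beyond 50%, single wells judged on their own value; inconclusive = some, but no more than half, of replicates pass 50% inhibition; inactive = no replicate passes 50% inhibition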;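 note: signal counts dimethyl H3K9 product captured on neutravidin plate; 0% = median of DMSO wells and 100% = 0.3 times that DMSO median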
Target sequence (Q9H3R0 1-420 limits assumed): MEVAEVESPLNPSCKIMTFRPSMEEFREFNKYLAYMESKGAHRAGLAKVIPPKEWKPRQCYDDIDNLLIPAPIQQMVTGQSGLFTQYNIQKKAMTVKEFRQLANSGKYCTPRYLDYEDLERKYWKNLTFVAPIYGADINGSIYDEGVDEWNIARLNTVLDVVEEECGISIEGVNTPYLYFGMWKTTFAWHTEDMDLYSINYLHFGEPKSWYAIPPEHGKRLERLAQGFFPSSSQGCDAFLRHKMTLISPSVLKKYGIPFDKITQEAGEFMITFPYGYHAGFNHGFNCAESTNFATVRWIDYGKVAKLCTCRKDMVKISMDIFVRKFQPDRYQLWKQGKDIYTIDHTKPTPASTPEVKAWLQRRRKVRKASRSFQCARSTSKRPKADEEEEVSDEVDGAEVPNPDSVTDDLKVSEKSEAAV
V-ATPase pH: regulators of yeast V-ATPase proton pumping, primary screen, pHLuorin cytosolic pH fluorescence | S. cerevisiae | response, % at 10 µM | 350,000 tested, 0.37% active; in the data active = response mostly above about 7.3%, no sharp cut-off; inactive = mostly below about 5.4%; note: actives read high
VLA-4 mod pick: retest of VLA-4 allosteric modulators, confirmation, cell-based, cherry-picked plates, U937, HUTS-21 LIBS antibody; shares compounds with VLA-4 inh; U937 cells, HUTS-21 LIBS mAb binding, flow cytometry; LDV ligand present at threefold Kd; inhibition, % at 6.7 µM; 1,300 tested, 2% active; AID 2813, 2010; in the data active = inhibition above about 40%;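 note: 0% = ligand without compound and 100% = no ligand background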
Numbers without * were called inactive; ? = inconclusive; . = not tested or not shown.

SMILES | Granule exo inh | HTR2A ag | VLA-4 inh | MEX-5 binding | JMJD2C inh | V-ATPase pH | VLA-4 mod pick
COCc1cc(CN2CCN(CCc3ccccc3)C(CCO)C2)ccc1OC (centres undefined) | 36.4 | -6.3 | 2.2 | -2.2 | 1.1 | -2.7 | .
COc1cc(C(=O)Nc2ccc(N3CCN(C(=O)c4ccc(C)cc4)CC3)cc2)cc(OC)c1OC | -0.7 | -2.8 | -4.5 | 1.4 | 3.1 | -2.4 | .
O=C(OCC(=O)N1CCN(S(=O)(=O)c2ccccc2)CC1)C1CCC1 | -8.6 | -2.8 | 31.6 | . | 0.9 | -3.3 | .
O=C(c1cccc(NC2=NC3CS(=O)(=O)CC3S2)c1)N1CCN(c2ncccn2)CC1 (centres undefined) | 15.8 | 2.9 | 2.8 | 3.2 | 1.3 | -1.5 | -0.8
O=C(NC(c1ccc(Cl)cc1)c1ccccn1)C1CCN(CCOc2ccc(Cl)cc2Cl)CC1 (centres undefined) | 19.2 | 4.2 | . | . | . | . | .
COc1cccc(-c2sc3ccc(OC)cc3c2-c2ccc(OC)cc2F)c1 | -6.0 | 5.0 | 14.6 | . | 7.7 | -0.5 | .
COC(=O)[C@]1(Cc2ccccc2)N[C@H](CN(C)C(C)=O)[C@@H]2C(=O)N(Cc3ccccc3)C(=O)[C@@H]21 | -0.2 | -0.2 | 38.9 | . | . | -1.2 | 2.7
COc1cc(/C=C/c2noc(-c3ccccc3O)n2)cc(OC)c1OC | -1.4 | -0.4 | 42.3 | -0.4 | -5.6 | -0.9 | -11.0
COc1ccc(C(C)(C)C)cc1NC(=O)COC(=O)CSCc1c(C)noc1C | 0.3 | 2.1 | . | . | . | -2.2 | .
CCN1CCN(c2ccc(NC(=O)c3cccc(OCc4ccccc4)c3)cc2)CC1 | 23.2 | -4.1 | 9.1 | -0.5 | -2.9 | 3.6 | .
CCOC(=O)C1(C)CCN1C(=O)c1ccccc1OC(F)(F)F (centres undefined) | 12.6 | -2.9 | . | . | . | . | .
Cc1ccc(-c2cc(C(=O)Nc3c(C)n(C)n(-c4ccccc4)c3=O)[nH]n2)c(O)c1 | 1.3 | -2.1 | 10.1 | -1.0 | -10.0 | 1.1 | 6.3
O=C(C1CCN(S(=O)(=O)c2ccc(Cl)cc2)CC1)N1CCCC1 | -15.7 | 6.7 | -0.4 | -1.9 | 4.3 | -0.7 | .
Cc1ccc(C(=O)N2CCN(c3ncnc4c(C)csc34)CC2)cc1 | -3.2 | 6.2 | -8.4 | 0.8 | 3.2 | -1.3 | .
Cc1c(NC(=O)c2ccc(Cl)c(S(=O)(=O)N3CCOCC3)c2)c(=O)n(-c2ccccc2)n1C | 2.3 | 3.5 | 6.5 | 0.6 | -9.1 | -0.7 | 2.0
COCC(=O)NCc1ccc2c(c1)OCO2 | -1.7 | 4.1 | 52.6* | 0.9 | -15.7 | 2.7 | -7.6
COC(=O)[C@]1(Cc2ccccc2)N[C@H](CN(C)C(=O)c2ccc(C(C)(C)C)cc2)[C@@H]2C(=O)N(Cc3ccccc3)C(=O)[C@@H]21 | 0.7 | 1.1 | 14.8 | . | . | 2.2 | 0.6
COc1ccc(-c2sc3ccc(OC)cc3c2-c2ccc(OCCN3CCOCC3)cc2)cc1 | 4.9 | -3.9 | . | . | . | 1.3 | 0.7
COc1ccccc1NC(=O)Cn1c(=O)oc2ccccc21 | 1.6 | 4.4 | -2.9 | 1.0 | -2.2 | -0.1 | .
COc1cccc(-c2sc3cc(OC)c(OC)cc3c2-c2ccc(OCCN3CCCCC3)cc2)c1 | 61.9* | 1.0 | . | . | . | -1.0 | 0.0
CCCCn1c(N)c(Sc2ccccc2)c(=O)[nH]c1=O | -0.3 | -6.5 | 12.5 | . | 11.4 | 5.1 | .
COc1ccc2sc(-c3ccccc3OC)c(-c3ccc(SC)cc3)c2c1 | 16.3 | 1.8 | . | . | . | . | .
CCC(CC)NC(=O)Nc1cccc(C)c1C | -7.6 | -0.1 | 44.9 | 0.1 | 39.2 | 1.9 | 7.8
O=C(O)c1ccc(NC2OC[C@@H](O)[C@H](O)[C@H]2O)cc1 (some centres undefined) | -6.7 | 1.7 | 58.5* | -1.8 | -1.1 | 3.7 | -5.8
